This passage reports potentiation results from PubChem BioAssay AID2603 (Johns Hopkins Ion Channel Center, 2010).

This assay has as its target Potassium voltage-gated channel subfamily KQT member 2 (Rattus norvegicus) (UniProt O88943). The assay can be described thus: KCNQ2 channel potentiators, dose response, mechanism study for KCNQ2 potentiator project, cell-based, automated electrophysiology (AID 2603). The following applies: KCNQ2-CHO cells, automated patch clamp current potentiation; at 30 µM (top of the series).

Measured potencies and affinities stand elsewhere.

Potassium voltage-gated channel subfamily KQT member 2 (Rattus norvegicus), sequence (O88943 whole entry, looked up): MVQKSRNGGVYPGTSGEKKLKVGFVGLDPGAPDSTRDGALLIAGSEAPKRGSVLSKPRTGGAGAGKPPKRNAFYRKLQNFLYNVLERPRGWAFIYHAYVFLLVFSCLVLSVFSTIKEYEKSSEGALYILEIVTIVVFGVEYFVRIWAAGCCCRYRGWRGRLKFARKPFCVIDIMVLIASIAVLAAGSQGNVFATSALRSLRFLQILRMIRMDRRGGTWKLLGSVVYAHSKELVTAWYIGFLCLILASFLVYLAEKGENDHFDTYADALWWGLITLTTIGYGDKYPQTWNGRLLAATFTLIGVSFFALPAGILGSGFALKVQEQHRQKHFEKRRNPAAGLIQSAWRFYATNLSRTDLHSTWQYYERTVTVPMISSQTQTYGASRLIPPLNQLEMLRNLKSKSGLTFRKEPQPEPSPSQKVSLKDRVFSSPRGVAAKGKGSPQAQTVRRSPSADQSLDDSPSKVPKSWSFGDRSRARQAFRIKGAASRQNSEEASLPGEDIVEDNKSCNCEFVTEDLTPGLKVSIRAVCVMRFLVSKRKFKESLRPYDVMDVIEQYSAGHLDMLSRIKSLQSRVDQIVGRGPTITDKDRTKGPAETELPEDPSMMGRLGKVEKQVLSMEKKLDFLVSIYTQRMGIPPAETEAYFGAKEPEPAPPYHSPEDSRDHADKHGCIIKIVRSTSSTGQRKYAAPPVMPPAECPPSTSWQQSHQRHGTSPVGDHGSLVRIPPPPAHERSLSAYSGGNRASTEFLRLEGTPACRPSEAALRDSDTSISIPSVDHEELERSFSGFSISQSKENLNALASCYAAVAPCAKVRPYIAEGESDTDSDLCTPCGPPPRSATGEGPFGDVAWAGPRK

Regarding `O=c1[nH]sc2cc(F)ccc12`, the potentiation was 102.
